# Shown are actives, neighbours in structure and some others; about 4% of the full set was active somewhere.
# FBA Mtb inh: Mtb FBA enzyme inhibitors, primary screen, biochemical, fluorescence, strain H37Rv; purified M. tuberculosis FBA, fluorescence read-out; inhibition, % at 1 µM; hit rate 2.3% among 360,000;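 also: 0% = vehicle and 100% = reference inhibitor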
# Target sequence (P9WQA3 whole entry, looked up): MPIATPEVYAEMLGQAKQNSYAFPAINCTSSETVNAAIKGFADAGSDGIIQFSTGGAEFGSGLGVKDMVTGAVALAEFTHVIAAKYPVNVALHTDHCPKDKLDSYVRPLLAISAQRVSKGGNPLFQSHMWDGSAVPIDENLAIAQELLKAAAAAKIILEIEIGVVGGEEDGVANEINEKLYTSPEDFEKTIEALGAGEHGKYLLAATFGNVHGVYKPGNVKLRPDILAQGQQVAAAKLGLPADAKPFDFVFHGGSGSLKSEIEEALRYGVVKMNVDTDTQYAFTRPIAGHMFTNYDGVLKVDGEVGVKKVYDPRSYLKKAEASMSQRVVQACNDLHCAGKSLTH
# RecA intein inh: Mtb RecA intein splicing inhibitors, primary screen, biochemical, fluorescence, HTS | Protein RecA (Mycobacterium tuberculosis (strain ATCC 25618 / H37Rv)), P9WHJ3 | cell-free RecA intein splicing | inhibition, % (test concentration not listed) | hit rate 0.75% among 290,000 | AID 2221, 2009; in the data active = inhibition above about 30%;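 also: 0% = vehicle wells and 100% = reference inhibitor control wells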
# Rv3671c protease: Rv3671c serine protease inhibitors, primary screen, biochemical, fluorescence polarization, M. tuberculosis H37Rv; P9WHR9; hit rate 0.048% among 320,000; inhibition, % at 5.96 µM; in the data active = inhibition above about 38%;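 also: extracellular domain of Rv3671c used as enzyme; 0% = enzyme with DMSO and 100% = no enzyme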
# Mtb betalactam: beta-lactam sensitization of Mtb H37Rv, H37Rv | M. tuberculosis H37Rv growth with meropenem, percent inhibition | inhibition, % at 25 µM | hit rate 0.27% among 330,000 | AID 434955, 2010; call rule not given here;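 also: growth measured after seven days incubation then overnight dye step; 0% = bacteria only wells and 100% = bacteria with antibiotic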
# Mtb UGM inh: M. tuberculosis UGM enzyme inhibitors, primary screen, biochemical, fluorescence polarization, single point; UDP-galactopyranose mutase (Mycobacterium tuberculosis (strain ATCC 25618 / H37Rv)), …; purified UGM, fluorescence polarization probe displacement; inhibition, % at 10 µM; hit rate 0.06% among 320,000; in the data active = inhibition above about 10%, passing the limit was not always enough
# GDH-TPI counter-1: GDH-TPI coupling enzyme inhibitors, primary screen, artefact control for M. tuberculosis FBA inhibitor project, biochemical, absorbance, full deck. GDH-TPI coupled enzyme counterscreen, NADH absorbance. inhibition, % at 4.8 µM. hit rate 1.2% among 360,000; in the data active = inhibition above about 30%;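 also: 0% = DMSO wells and 100% = wells lacking the enzyme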
# Mtb FBA confirm: M. tuberculosis aldolase blockers, biochemical, fluorescence, strain H37Rv, confirmation | hit rate 78% among 5,600 | purified M. tuberculosis FBA, fluorescence read-out | AID 651616, 2012 | inhibition, % at 1 µM | shares compounds with FBA Mtb inh;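 also: 0% = vehicle wells and 100% = reference inhibitor wells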
# GDH-TPI counter-2: GDH-TPI coupling enzyme inhibitors, artefact control for M. tuberculosis FBA inhibitor project, biochemical, fluorescence, high throughput; shares compounds with FBA Mtb inh; GDH-TPI coupled enzyme counterscreen; inhibition, % at 1 µM; hit rate 81% among 5,600; AID 652141, 2013; in the data active = inhibition above about 10%
# Numbers without * were called inactive; u = inconclusive; x = no result shown; + = active, no number. Rule as the data show it, unless noted: active = inhibition above about 27%; inactive = the rest.
SMILES,FBA Mtb inh,RecA intein inh,Rv3671c protease,Mtb betalactam,Mtb UGM inh,GDH-TPI counter-1,Mtb FBA confirm,GDH-TPI counter-2
Cc1ccc(-c2cc(C(=O)OCC(=O)NC3CC3)c3ccccc3n2)cc1,36.5*,x,-5.1,65.7,x,9.2,95.5*,81.2*
CCCN1CCN(CCCNC(=O)c2cc3c(=O)[nH]c4ccc(C)cc4c3s2)CC1,52.6*,-2.8,0.6,-6.8,-4.6,5.6,90.7*,92.8*
CN(C(=O)c1ccncc1)c1nnc(-c2ccccn2)s1,47.6*,-2.6,3.7,-9.6,-1.1,-2.6,146.2*,132.7*
Cc1cccn2c(=O)c3cc(C(=O)NC4CCCC4)sc3nc12,91.2*,-30.4,1.5,7.1,-0.6,17.4,66.5*,50.9*
CCN(CC(=O)Nc1ccc(OC)cc1)C(=O)c1ccc2c(=O)n3c(nc2c1)CCC3,-0.7,x,-3.7,1.6,-2.6,-0.4,x,x
COc1ccc(Cl)cc1C(=O)NNC(=O)c1ccc(F)c(S(=O)(=O)N2CCOCC2)c1,-1.8,x,-0.7,1.2,-5.2,11.9,x,x
O=C(Nc1ccc2nc3n(c(=O)c2c1)CCCCC3)c1cc([N+](=O)[O-])ccc1F,4.0,26.4,-11.4,85.0,0.6,5.2,x,x
COc1ccc(C)cc1NC(=O)NC1CCN(Cc2ccccc2)CC1,3.7,-0.8,7.2,99.2,1.1,-3.4,x,x
O=c1c2ccccc2c(/C=N/c2n[nH]c(CCCO)n2)c(O)n1-c1ccccc1Cl,30.3*,-16.1,-17.7,-3.5,1.2,8.2,73.4*,57.4*
O=C(Cn1cnc2cc([N+](=O)[O-])ccc2c1=O)Nc1ccccc1-c1ccccc1,-0.6,-3.5,-9.8,-1.7,-1.3,8.6,x,x
CCn1c(-c2ccco2)nc2ccccc21,16.5,-3.2,-1.8,2.7,1.7,-10.2,x,x
O=c1c2ccccc2nc(/C=C/c2ccccc2)n1-c1ccc(O)cc1,5.7,1.5,-28.2,99.7,0.9,19.0,x,x
Cc1ccc(-c2csc3nc4cc(C(=O)NC5CCC(O)CC5)ccc4c(=O)n23)cc1 (centres undefined),30.2*,-3.1,-10.3,-7.0,-3.6,5.7,0.1,-1.5
COCCNC(=O)/C(C#N)=C/c1c(N2CCN(c3cccc(Cl)c3)CC2)nc2c(C)cccn2c1=O,69.1*,-41.5,-5.7,1.2,-0.5,-0.6,165.2*,124.0*
COc1ccccc1[C@H]1C(c2ccc(F)cc2)=NN(c2ccccc2)[C@@H]1CO,43.7*,x,x,x,x,16.4,+,+
CCc1ccc2oc(=O)cc(CN3CCN(Cc4ccccc4)CC3)c2c1,0.8,0.2,-10.5,9.7,0.3,5.5,x,x
Cc1c(C)c2ccc(OCC(=O)NCCCN3CCCC3=O)cc2oc1=O,86.6*,-0.3,5.0,u,-1.8,19.7,55.7*,45.7*
CN(Cc1ccc(Cl)c(Cl)c1)C(=O)C1CSC2(C)CCC(=O)N12 (centres undefined),-0.3,x,-8.0,-1.9,0.3,15.7,x,x
CCn1c(SC)nnc1C1CCN(CC(=O)Nc2ccccc2N2CCOCC2)CC1,1.5,-1.0,-3.0,-15.7,3.3,8.9,x,x
C=CCN(CC=C)Cc1c(O)ccc2c(=O)c(-c3ccccc3)coc12,52.6*,-1.1,0.6,-7.0,2.6,15.4,33.5*,26.7*
COc1ccc(S(=O)(=O)N2CCCCC2c2cc(C(=O)NCc3cccnc3)no2)cc1 (centres undefined),-3.6,x,x,x,x,1.8,x,x
COc1ccc(-c2cc(C(=O)OCc3ccccn3)c3ccccc3n2)cc1,43.5*,0.7,0.5,55.0,1.8,0.7,107.3*,86.0*
O=C(O)c1ccc(S(=O)(=O)N2CCSCC2)cc1,0.7,0.9,5.4,1.7,2.6,-5.5,x,x
CC(c1ccncc1)C(C)c1ccncc1 (centres undefined),1.5,-0.6,8.6,-10.7,1.7,3.5,x,x
CCN(CC)c1ccc2cc(C#N)c(=O)oc2c1,-5.1,-33.6,-4.9,2.7,2.0,-2.5,x,x
SMILES,FBA Mtb inh,RecA intein inh,Rv3671c protease,Mtb betalactam,Mtb UGM inh,GDH-TPI counter-1,Mtb FBA confirm,GDH-TPI counter-2
O=C(Cc1cccc(NC(=O)C2CCN(C(=O)CCc3ccccc3)CC2)c1)Nc1cccc(C(=O)N2CCCCC2)c1,2.3,x,x,x,x,7.3,x,x
Nc1c(C(=O)NCc2ccco2)c2nc3ccccc3nc2n1CCc1ccccc1,72.3*,-118.0,x,x,x,8.4,86.8*,72.2*
CC(C)(C)c1cc(NC(=O)COC(=O)c2nccnc2N)n(-c2ccccc2)n1,86.7*,1.7,-2.9,u,-2.2,8.2,46.7*,36.2*
O=C1CNC(=S)N1CCCc1ccccc1,1.0,-4.9,-9.4,u,-0.8,1.7,x,x
COc1cc(OC)c(NC(=O)c2sc3ncn(CC(=O)N4CCOCC4)c(=O)c3c2C)cc1Cl,-1.8,-0.7,-1.0,1.7,1.8,-7.1,x,x
Cc1ccc(-c2cc(C(=O)N3CCN(c4ccccc4O)CC3)c3ccccc3n2)o1,38.1*,-1.7,2.1,76.7,0.7,7.3,106.4*,103.4*
Fc1cccc(NC(=S)Nc2cccc3ccccc23)c1,66.5*,3.3,-4.2,-11.8,-0.3,-2.4,+,+
CCOC(=O)NN1C(=O)c2ccccc2NC1C (centres undefined),72.5*,-4.0,7.9,-2.9,-2.9,0.3,146.3*,116.4*
Cc1ccc(C2=CC(=O)CC(C)(C)C2)cc1,3.8,x,0.9,12.4,2.3,16.1,x,x
COc1ccc(-n2nnnc2C(c2ccnc3ccccc23)N2CCN(C/C=C/c3ccccc3)CC2)cc1 (centres undefined),-1.3,x,x,x,x,x,x,x
COCCn1c(-c2ccc3ccccc3c2)nc2c1c(=O)[nH]c(=O)n2CC(C)C,73.5*,-1.4,5.2,15.5,-0.5,-1.8,97.8*,83.0*
CNC(=O)c1cn2c3c(ccc(Cl)c3c1=O)OC(C)C2 (centres undefined),37.0*,x,x,x,x,12.1,3.3,-1.8

# Assay outcomes: PubChem BioAssay, several laboratories
